These results are taken from the antibiotic and cytotoxicity screens of Wong et al. (2023).

The structures appear in SMILES notation. The whole screen tested about 39,000 compounds, of which about 1,500 (3.8%) were called active. Many of the other results were omitted from the sample, so actives are more common in it than they were.

The experiment concerns HSkMC (human skeletal muscle cells). Briefly: cytotoxicity call (relative viability < 0.9). To be noted: 10 µM.
As for `COc1ccc(CN(CCN(C)C)c2ncccn2)cc1.Cl`, the cytotoxicity call is “inactive”. For `Cc1ccc(S(=O)(=O)Nc2ccc3c(c2)C(=O)N([C@H](C)CO)C[C@H](C)[C@H](CN(C)S(=O)(=O)c2ccc(F)cc2)OCCCC[C@H](C)O3)cc1` the value was “inactive”. As for `CC(C)NC(=O)N(C)C[C@@H]1OCCCC[C@@H](C)Oc2ccc(NC(=O)CCCCCC(=O)Nc3ccccc3N)cc2C(=O)N([C@H](C)CO)C[C@H]1C`, the entry is “inactive”; as for `CC(C)NC(=O)N(C)C[C@@H]1OCCCC[C@H](C)Oc2ccc(NC(=O)Nc3ccc(C(F)(F)F)cc3)cc2C(=O)N([C@@H](C)CO)C[C@H]1C`, “inactive”. As for `COc1ccc(NC(=O)Nc2cccc3c2O[C@@H](CN(C)Cc2ccc(C(F)(F)F)cc2)[C@H](C)CN([C@@H](C)CO)C3=O)cc1`, the entry is “inactive”.

As for `COc1ccc(CN(C)C[C@H]2Oc3ccc(NC(=O)Nc4ccc(C(F)(F)F)cc4)cc3C(=O)N([C@H](C)CO)C[C@H]2C)cc1`, the cytotoxicity call is “inactive”. Turning to `NC(=O)CSc1ncn(-c2ccccc2)n1`, the cytotoxicity call was “inactive”. For `C[C@H](CO)N1C[C@H](C)[C@H](CN(C)Cc2ccc(-c3ccccc3)cc2)Oc2ccc(NS(=O)(=O)c3ccc(F)cc3)cc2C1=O` the value was “inactive”; for `C[C@H](O)C(=O)Nc1c(I)c(C(=O)NC(CO)CO)c(I)c(C(=O)NC(CO)CO)c1I`, “inactive”. As to `Cc1cc(NC(=O)CCCC(=O)O)n(C)n1`, the cytotoxicity call is “inactive”. As for `COc1ccc(S(=O)(=O)N(C)C[C@@H]2OCCCC[C@H](C)Oc3ccc(NC(=O)CCC(F)(F)F)cc3C(=O)N([C@H](C)CO)C[C@H]2C)cc1`, the entry is “inactive”. Turning to `C[C@H](CO)N1C[C@H](C)[C@H](CN(C)C(=O)Nc2ccc(C(F)(F)F)cc2)OCCCC[C@H](C)Oc2ccc(NC(=O)NC3CCCCC3)cc2C1=O`, the cytotoxicity call is “inactive”. As for `C[C@@H]1CCCCO[C@H](CN(C)Cc2ccc(Cl)c(Cl)c2)[C@@H](C)CN([C@@H](C)CO)C(=O)c2cc(NC(=O)Cc3ccccc3)ccc2O1`, the entry is “inactive”.

Take `COc1ccc2c3c([nH]c2c1)[C@H](CO)N(C[C@]13CCN(CC1)CC1CCCC1)C(=O)Nc1cccc(c1)F`: the cytotoxicity call was “inactive”.

Turning to `C[C@@H]1CCCCO[C@@H](CN(C)C(=O)C2CCCCC2)[C@@H](C)CN([C@@H](C)CO)C(=O)c2cc(NC(=O)Nc3ccc4c(c3)OCO4)ccc2O1`, the cytotoxicity call was “inactive”. As for `Cc1noc(C)c1NC(=O)N(C)C[C@@H]1OCCCC[C@H](C)Oc2ccc(NS(=O)(=O)c3ccc(F)cc3)cc2C(=O)N([C@H](C)CO)C[C@@H]1C`, the entry is “inactive”; as for `C[C@@H]1CCCCO[C@H](CN(C)S(=O)(=O)c2cccs2)[C@H](C)CN([C@H](C)CO)C(=O)c2cc(NS(C)(=O)=O)ccc2O1`, “inactive”; as for `C[C@H](CO)N1C[C@H](C)[C@H](CN(C)C(=O)Nc2cccc3ccccc23)OCc2cnnn2CCCC1=O`, “inactive”.

With `O=C(C[C@@H]1CC=CC[C@@H](NC(=O)OCC2c3ccccc3-c3ccccc32)C(=O)OC[C@@H](Cc2ccccc2)NC1=O)N[C@@H](CO)Cc1ccccc1`, the cytotoxicity call is “inactive”. As for `O=C(CCCCCCC(=O)Nc1ccc([C@H]2C[C@H](c3ccccc3)O[C@H](c3cccc(Oc4ccccc4)c3)O2)cc1)NO`, the entry is “inactive”; as for `CCOC(=O)c1ccc(NC(=S)N[C@@H](NC(=O)c2ccc(Br)cc2)C(Cl)(Cl)Cl)cc1`, “active”. `C[C@@H]1CN([C@@H](C)CO)C(=O)c2c(c3ccccc3n2C)-c2ccccc2CO[C@@H]1CN(C)Cc1ccc(C(=O)O)cc1`: the cytotoxicity call is “inactive”.

As to `C[C@@H]1CCCCO[C@@H](CN(C)C(=O)Nc2ccccc2)[C@H](C)CN([C@H](C)CO)C(=O)c2cc(NC(=O)Cc3ccccc3)ccc2O1`, the cytotoxicity call is “inactive”. As for `C[C@@H]1CCCCO[C@@H](CN(C)Cc2ccc(Cl)c(Cl)c2)[C@H](C)CN([C@H](C)CO)C(=O)c2cc(NS(=O)(=O)c3ccc(Cl)cc3)ccc2O1`, the entry is “active”. As for `C=CCOC(=O)[C@@H]1[C@@H]2C=C[C@@]3(O2)[C@@H]1C(=O)N(CCCCCCO)[C@H]3C(=O)N(CC=C)Cc1ccccc1`, the entry is “active”. For `COc1ccc(S(=O)(=O)Nc2ccc3c(c2)CC(=O)N([C@@H](C)CO)C[C@H](C)[C@@H](CN(C)S(=O)(=O)c2ccc(OC)cc2)O3)cc1` the value was “inactive”.

For `C[C@H]1CN([C@@H](C)CO)C(=O)c2cccc(NC(=O)CCCCCC(=O)Nc3ccccc3N)c2O[C@@H]1CN(C)Cc1ccc(C(F)(F)F)cc1`, the cytotoxicity call was “inactive”. For `C[C@@H]1CN([C@H](C)CO)C(=O)c2cc(NC(=O)Cc3cn(C)c4ccccc34)ccc2O[C@H]1CN(C)C(=O)Nc1cccc2ccccc12` the value was “active”.

For `CC(C)(C)[S@@](=O)N1Cc2cc(C(=O)N3CCc4ccccc4C3)nc(-c3cccc(-c4ccncc4)c3)c2[C@H]1CCO`, the cytotoxicity call was “inactive”. With `COc1ccc(NC(=O)N(C)C[C@@H]2Oc3ccc(NS(=O)(=O)c4c(C)noc4C)cc3CC(=O)N([C@H](C)CO)C[C@H]2C)cc1`, the cytotoxicity call was “inactive”. For `C[C@@H]1CCCCO[C@@H](CN(C)Cc2ccc(C(=O)O)cc2)[C@@H](C)CN([C@@H](C)CO)C(=O)c2cc(NC(=O)Nc3ccc(C(F)(F)F)cc3)ccc2O1` the value was “inactive”. For `CC(C)[C@H]1C(=O)N[C@@H](CCCNC(=N)N)C(=O)NCC(=O)N[C@@H](CC(=O)O)C(=O)N[C@H](Cc2ccccc2)C(=O)N1C` the value was “inactive”; for `C[C@H](CO)N1C[C@H](C)[C@H](CN(C)Cc2ccc(Cl)c(Cl)c2)Oc2ccc(NC(=O)Nc3ccccc3)cc2CC1=O`, “active”.

With `COc1ccc(NC(=O)Nc2ccc3c(c2)CC(=O)N([C@@H](C)CO)C[C@H](C)[C@H](CN(C)Cc2ccc(C(F)(F)F)cc2)O3)cc1`, the cytotoxicity call is “active”. For `Cc1c2occ(C(C)(C)C)c2cc2c3c(c(=O)oc12)CCCC3` the value was “inactive”. Turning to `C[C@H](CO)N1C[C@H](C)[C@@H](CN(C)C(=O)c2cc(Cl)cc(Cl)c2)OCc2ccccc2-c2c(n(C)c3ccccc23)C1=O`, the cytotoxicity call is “active”. For `CCNc1cc(=N)n(CC)c2n[nH]c(N)c12` the value was “inactive”. As for `C[C@@H]1CN([C@H](C)CO)C(=O)c2cccc(NS(=O)(=O)c3ccc(Cl)cc3)c2O[C@H]1CN(C)C(=O)Nc1ccc(C(F)(F)F)cc1`, the entry is “inactive”; as for `COc1ccc(S(=O)(=O)Nc2ccc3c(c2)C(=O)N([C@H](C)CO)C[C@H](C)[C@@H](CN(C)C(=O)c2ccccc2)OCCCC[C@H](C)O3)cc1`, “inactive”. As for `CS(=O)(=O)Nc1ccc2c(c1)[C@@H]1C[C@H](CC(=O)NCc3ccc(-c4ccccc4)cc3)O[C@@H](CO)[C@@H]1O2`, the entry is “inactive”; as for `C[C@@H]1CCCCO[C@H](CN(C)Cc2ccc(Cl)c(Cl)c2)[C@H](C)CN([C@@H](C)CO)C(=O)c2cc(NS(=O)(=O)c3ccc(Cl)cc3)ccc2O1`, “inactive”. Regarding `C[C@@H]1CN([C@@H](C)CO)C(=O)c2cccc(NC(=O)Nc3ccc(C(F)(F)F)cc3)c2O[C@H]1CN(C)Cc1ccc(Cl)c(Cl)c1`, the cytotoxicity call is “active”. For `COc1ccc(CN(C)C[C@@H]2Oc3ccc(NC(=O)Nc4ccc(C(F)(F)F)cc4)cc3CC(=O)N([C@H](C)CO)C[C@H]2C)cc1` the value was “inactive”. As for `C[C@H]1CN([C@@H](C)CO)C(=O)c2cc(NS(=O)(=O)c3ccc(F)cc3)ccc2O[C@@H]1CN(C)Cc1ccc(Cl)c(Cl)c1`, the entry is “active”; as for `C[C@H](CO)N1C[C@H](C)[C@H](CN(C)Cc2ccc(-c3ccccc3)cc2)Oc2ccc(NC(=O)Nc3cccc4ccccc34)cc2C1=O`, “active”. For `COc1ccc(NC(=O)N(C)C[C@@H]2Oc3ccc(NC(=O)Nc4cccc5ccccc45)cc3C(=O)N([C@H](C)CO)C[C@@H]2C)cc1` the value was “inactive”; for `C[C@@H]1CN([C@@H](C)CO)C(=O)Cc2cc(NC(=O)CCCN(C)C)ccc2O[C@H]1CN(C)S(=O)(=O)c1ccccc1`, “inactive”; for `C=CCNC(=O)CSc1nc(=O)cc(N)[nH]1`, “inactive”. Turning to `CC(C)C#Cc1cnc2c(c1)C(=O)N([C@@H](C)CO)C[C@H](C)[C@H](CN(C)C(=O)c1ccc3c(c1)OCO3)O2`, the cytotoxicity call was “inactive”.

As to `C[C@H](CO)N1C[C@H](C)[C@H](CN(C)Cc2ccc(Oc3ccccc3)cc2)Oc2c(NC(=O)Nc3ccc(C(F)(F)F)cc3)cccc2C1=O`, the cytotoxicity call is “active”. For the compound `CO[C@@H]1CN(C)C(=O)c2cc(NS(=O)(=O)c3ccccc3)ccc2OC[C@@H](C)N(C(=O)NC(C)C)C[C@H]1C`, the cytotoxicity call is “inactive”. As for `CCOC(=O)c1cn2cn[nH]c2nc1=O`, the entry is “inactive”; as for `C[C@@H]1CCCCO[C@H](CN(C)Cc2ccc(Cl)c(Cl)c2)[C@H](C)CN([C@@H](C)CO)C(=O)c2cc(NS(C)(=O)=O)ccc2O1`, “inactive”. As for `C[C@@H]1CCCCO[C@H](CN(C)Cc2ccc(C(F)(F)F)cc2)[C@H](C)CN([C@H](C)CO)C(=O)c2cc(NC(=O)c3ccccc3)ccc2O1`, the entry is “inactive”. Turning to `C[C@H](CO)N1C[C@H](C)[C@@H](CN(C)Cc2ccc(Oc3ccccc3)cc2)Oc2ccc(NS(=O)(=O)c3ccc(Cl)cc3)cc2CC1=O`, the cytotoxicity call was “inactive”. Turning to `COc1ccc(S(=O)(=O)Nc2ccccc2CN(C)C/C=C/c2ccc(Cl)cc2)cc1.O=P(=O)OO`, the cytotoxicity call was “inactive”. On to `C[C@H](CO)N1C[C@H](C)[C@@H](CN(C)Cc2ccccc2)OCCCC[C@H](C)Oc2ccc(NC(=O)Nc3ccc(F)cc3)cc2C1=O`, for which the cytotoxicity call is “inactive”.

Regarding `C[C@H]1CN([C@@H](C)CO)C(=O)Cc2cc(NC(=O)Nc3ccc(C(F)(F)F)cc3)ccc2O[C@H]1CN(C)Cc1ccc(Oc2ccccc2)cc1`, the cytotoxicity call was “active”. On to `CO[C@H]1CN(C)C(=O)c2cc(NC(=O)Nc3cccc(Cl)c3)ccc2OC[C@@H](C)N(C(=O)Nc2c(C)noc2C)C[C@H]1C`, for which the cytotoxicity call is “inactive”. As for `C[C@@H]1CN([C@@H](C)CO)C(=O)c2cc(NC(=O)Nc3ccccc3)ccc2O[C@@H](C)CCCCO[C@@H]1CN(C)C(=O)Cc1ccccc1`, the entry is “inactive”; as for `C[C@H]1CCCCO[C@H](CN(C)Cc2ccc(C(F)(F)F)cc2)[C@@H](C)CN([C@@H](C)CO)C(=O)c2cc(NC(=O)Nc3ccccc3)ccc2O1`, “active”; as for `C[C@@H]1CN([C@H](C)CO)C(=O)Cc2cc(NS(=O)(=O)c3cn(C)cn3)ccc2O[C@H]1CN(C)C(=O)Nc1ccc(F)cc1`, “inactive”. As for `COc1ccc(S(=O)(=O)Nc2ccc3c(c2)C(=O)N([C@@H](C)CO)C[C@@H](C)[C@H](CN(C)Cc2ccc(-c4ccccc4)cc2)O3)cc1`, the entry is “active”; as for `C[C@H](CO)N1C[C@H](C)[C@H](CN(C)Cc2ccc(-c3ccccc3)cc2)Oc2ccc(NC(=O)c3ccncc3)cc2CC1=O`, “inactive”; as for `O=C(C[C@@H]1CC=CCC[C@H](Cc2ccc(F)cc2)C(=O)OC[C@@H](Cc2c[nH]c3ccccc23)NC1=O)N[C@@H](CO)Cc1ccccc1`, “inactive”. For the compound `C[C@@H]1CN([C@@H](C)CO)C(=O)c2cc(NS(=O)(=O)c3ccccc3)ccc2O[C@@H]1CN(C)Cc1ccc(-c2ccccc2)cc1`, the cytotoxicity call was “active”.
